Results filed as inconclusive are left out. Active and inactive are the calls of the source. The call rests on the fitted dose curve.
assay: S16 Schwann cell PMP22 intronic element beta-lactamase assay (AID 624044); settings: S16 rat Schwann cells, PMP22 element beta-lactamase FRET, 24 h; ratio activity, negative = inhibition: at 38.3 µM (top of the series) unless noted; further: nearly all actives have a fitted effect of over 15% in size
Excerpt: Description: Charcot-Marie-Tooth-Association [CMTA] National Center for Advancing Translational Sciences [NCATS] Charcot-Marie-Tooth (CMT) disease was first characterized by Jean-Martin Charcot and Pierre Marie in France and, independently, by Howard Henry Tooth in England in 1886. CMT is one of the most common inherited neurological diseases, affecting approximately 1 in 2,500 Americans. […] The most prevalent type of CMT is known as CMT1A and caused by a duplication of the PMP22 gene which leads to over-expression of this protein. PMP22 is a glycosylated intrinsic membrane protein accounting for 2-5% of the myelin protein content, and its over-expression results in demyelination and subsequently axonal loss. A pair of cellular transcription-based assays was developed in the S16 rat Schwann cell lines (Hai, M., et al., 2002) stably transfected with orthogonal reporters - firefly luciferase (Fluc) and beta-lactamase (beta-Lac) - whose expression is driven by an intronic regulatory element of the PMP22 gene (Jones, E.A., et al., 2011) to recapitulate endogenous expression of PMP22. The current assay employs Blac as a reporter of PMP22 expression. A comprehensive library of approved drugs, the NCGC Pharmaceutical Collection (Huang, R., et al., 2011), was screened in the cross-validating platform of the orthogonal reporter assays to identify drug modulators inhibitory towards PMP22 expression. A set of counter-screens was devised to address non-specific activity of the library. An ATP-dependent CellTiter-Glo assay (developed by Promega Corp) was utilized to control cell viability. In addition, biochemical Fluc enzyme assay was performed to assess direct inhibition of the Fluc enzymatic activity. References Hai, M., Muja, N., DeVries, G.H., Quarles, R.H. and Patel, P.I. Comparative analysis of Schwann cell lines as model systems for myelin gene transcription studies. J Neurosci Res, 2002. 69(4): pp 497-508 Huang, R., Southall, N., Wang, Y., Yasgar A., Shinn P., Jadhav, A. , Nguyen, D.-T. and Austin, C.P., The NCGC pharmaceutical collection: a comprehensive resource of clinically approved drugs enabling repurposing and chemical genomics. Sci Transl Med, 2011. 3(80): p. 80ps16.
S16 Schwann cell PMP22 intronic element beta-lactamase assay The beta-Lac-expressing S16 cells were seeded in black clear-bottom 1536 well plates at between 500-750 cells/6uL in DMEM medium containing 10% FBS, w/o phenol red. After overnight incubation at 37 degree Celsius/5% C02, 23 nL of compounds or DMSO were delivered to each well using a pin tool, followed by 24h-incubation at 37 degree Celsius/5% C02. Then one microl of LiveBLAzer FRET B/G detection mix (Invitrogen) was added to each well. An EnVision plate reader (PerkinElmer) was used to detect the dual beta-Lac output composed of fluorescence at 460nm for beta-Lac expression and FRET at 535nm for cell viability. The % signal at 535 nm was scaled to a full range of DMSO and zero and then normalized using the maximum response observed in the screen as 100% activity. The % signal at 460nm was normalized to the average readings of potassium clavulanate (a positive control) - treated cells relative to DMSO-treated cells (0% Activity). The concentration-effect curves were then classified based on curve quality (r2), response magnitude and degree of measured activity.
Potency means the concentration at half of the fitted maximal effect.

SMILES	ratio activity, negative = inhibition	Potency
NC(=O)C1c2ccccc2CCc2ccccc21	-1.01% (inactive)	
O=C(CCCCCCCCCCCCC1CCCC1)Nc1ccc(S(=O)(=O)c2ccc(NC(=O)CCCCCCCCCCCCC3CCCC3)cc2)cc1	4.78% (inactive)	
O=C(CCCN1CCC(C(=O)c2ccc(F)cc2)CC1)c1ccc(F)cc1	-12.9% (inactive)	
CCSc1ccc2c(c1)N(CCCN1CCN(C)CC1)c1ccccc1S2	0.419% [at 17.1 µM] (inactive)	
O[C@@H]([C@H](O)[C@H](O)CBr)[C@H](O)CBr	3.07% (inactive)	
CCCCCCCCCCCCCCCCCC(=O)OCC(C)O (stereo not given)	-0.254% (inactive)	
Cc1cc(-c2ccc(N=Nc3c(S(=O)(=O)O)cc4cc(S(=O)(=O)O)cc(N)c4c3O)c(C)c2)ccc1N=Nc1c(S(=O)(=O)O)cc2cc(S(=O)(=O)O)cc(N)c2c1O	8.59% (inactive)	
COc1cc(C)c(/C=C/C(C)=C/C=C/C(C)=C/C(=O)O)c(C)c1C	-28.2% (inactive)	
Oc1ccc(Cl)c2c1CCC2	-4.38% (inactive)	
CN1CCc2c(c3ccccc3n2Cc2ccccc2)C1	-4.6% [at 17.1 µM] (inactive)	
NCC[C@H](O)C(=O)N[C@@H]1C[C@H](N)[C@@H](O[C@H]2O[C@H](CN)[C@@H](O)[C@H](O)[C@H]2O)[C@H](O)[C@H]1O[C@H]1O[C@H](CO)[C@@H](O)[C@H](N)[C@H]1O	-4.63% (inactive)	
C=CC[C@@H]1/C=C(\C)C[C@H](C)C[C@H](OC)[C@H]2O[C@@](O)(C(=O)C(=O)N3CCCC[C@H]3C(=O)O[C@H](/C(C)=C/[C@@H]3CC[C@@H](O)[C@H](OC)C3)[C@H](C)[C@@H](O)CC1=O)[C@H](C)C[C@@H]2OC	-24.4% (inactive)	
C=CCCCCCCCCC(=O)OC	-14.3% (inactive)	
NCCO/C=C/[C@H](N)C(=O)O	0.236% (inactive)	
CC(=O)Nc1ccc(NC(=S)NC(=O)c2ccc(C(C)(C)C)cc2)cc1		7.94 µM (active)
O=[n+]1ccn([O-])c2ccccc21	6.86% (inactive)	
NC(=O)[C@@H]1CCCN1C(=O)[C@H](Cc1cnc[nH]1)NC(=O)[C@@H]1CCC(=O)N1	6.16% (inactive)	
CC(C)[C@@H](N)C(=O)O	0.806% (inactive)	
COc1ccc(/C=N/NC(=O)c2ccncc2)c(C(=O)O)c1OC	4.12% (inactive)	
Cc1cc(=O)c(C(=O)N[C@@H](C(=O)N[C@@H]2C(=O)N3C(C(=O)O)=C(CSc4nnnn4C)CS[C@H]23)c2ccc(O)cc2)c[nH]1	0.254% (inactive)	

SMILES	ratio activity, negative = inhibition	Potency
CCOC(=O)c1cc(-c2ccccc2)nc2ccc(C)cc12	4.28% (inactive)	
O=C(NNCS(=O)(=O)O)c1ccncc1	-19.9% (active)	
Cc1ncc[nH]1	-0.768% (inactive)	
CCOc1cc(-c2nccc3cc(OC)c(OC)cc23)cc(OCC)c1OCC	-11.1% (inactive)	
CN(C)C(=O)CCSC(SCCC(=O)O)c1cccc(/C=C/c2ccc3ccc(Cl)cc3n2)c1 (stereo not given)	-0.229% (inactive)	
CC(=O)[O][Al][O]C(C)=O	0.413% (inactive)	
CC(C)O	-7.58% (inactive)	
CC(=O)N=c1sc(S(N)(=O)=O)nn1C	-0.416% [at 17.1 µM] (inactive)	
CC[C@H]1OC(=O)[C@H](C)[C@@H](O[C@H]2C[C@@](C)(OC)[C@@H](O)[C@H](C)O2)C(C)[C@@H](O[C@@H]2O[C@H](C)C[C@H](N(C)C)[C@@H]2O)[C@](C)(OC)C[C@@H](C)C(=O)[C@H](C)[C@@H](O)[C@]1(C)O (stereo not given in full)	4.6% (inactive)	
CC(=O)c1ccc2c(c1)N(CCCN1CCN(CCO)CC1)c1ccccc1S2	-15.1% (inactive)	
C=C1C(CCl)(CCl)C2(Cl)C(Cl)C(Cl)C1(Cl)C2(Cl)Cl (stereo not given)	-26.3% (inactive)	
CC(C)c1nc(N(C)S(C)(=O)=O)nc(-c2ccc(F)cc2)c1/C=C/C(O)CC(O)CC(=O)O (stereo not given)	3.3% (inactive)	
CS(=O)(=O)OCC(O)C(O)COS(C)(=O)=O (stereo not given)	2.66% (inactive)	
CCCCO	1.65% (inactive)	
CO	1.83% (inactive)	
Cc1nc(NS(=O)(=O)c2ccc(N)cc2)nc(C)c1Br	0.0634% (inactive)	
OC[C@H]1O[C@@](CO)(O[C@H]2O[C@H](CO)[C@@H](O)[C@H](O)[C@H]2O)[C@@H](O)[C@@H]1O	0% (inactive)	
CC(=O)Oc1cc(C(F)(F)F)ccc1C(=O)O	-5.78% [at 17.1 µM] (inactive)	
C[C@H](N)C(=O)N[C@@H](C)P(=O)(O)O	4.18% (inactive)	
CCCCCCCCCCCCOCCCN	0.509% (inactive)	

— PubChem BioAssay (NCATS)
